Experiments:
Assay in all cases: DAPPL (digital affinity profiling via proximity ligation, sequencing); 10 mM Tris-HCl pH 7.5, 50 mM NaCl, 1 mM DTT, 4% glycerol, room temperature, 30 min; GST-TFs on glutathione beads, 16-mer random dsDNA library, 0.1% formaldehyde crosslink after washing; high values mean tight binding
FEV = target: T1, FEV (Homo sapiens, UniProt Q99581 1-238); settings: protein: recombinant; tags: N-terminal GST; dsDNA, one strand shown
T1 sequence: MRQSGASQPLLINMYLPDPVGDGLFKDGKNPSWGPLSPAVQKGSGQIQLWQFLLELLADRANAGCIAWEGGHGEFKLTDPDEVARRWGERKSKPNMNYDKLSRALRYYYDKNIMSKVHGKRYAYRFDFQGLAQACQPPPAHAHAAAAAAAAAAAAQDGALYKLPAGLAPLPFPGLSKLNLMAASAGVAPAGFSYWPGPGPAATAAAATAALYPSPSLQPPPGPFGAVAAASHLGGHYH
In short: (§1)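 Human transcription factors were made in yeast as GST fusions, captured on glutathione beads and barcoded with DNA. With a tag-only sample included, the pool was incubated with 200 nmole of a random double-stranded 16-mer DNA library in Tris/NaCl/DTT/glycerol buffer at room temperature for 30 min, then crosslinked with 0.1% formaldehyde after washing, ligated by proximity, amplified and sequenced. For binding signal, each hexamer's read frequency for a factor is divided by its frequency for the tag-only sample.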

ETV5 = ETV5 (Homo sapiens, UniProt P41161 1-510); settings: protein: recombinant; tags: N-terminal GST; dsDNA, one strand shown
Chain of ETV5 (P41161 whole entry): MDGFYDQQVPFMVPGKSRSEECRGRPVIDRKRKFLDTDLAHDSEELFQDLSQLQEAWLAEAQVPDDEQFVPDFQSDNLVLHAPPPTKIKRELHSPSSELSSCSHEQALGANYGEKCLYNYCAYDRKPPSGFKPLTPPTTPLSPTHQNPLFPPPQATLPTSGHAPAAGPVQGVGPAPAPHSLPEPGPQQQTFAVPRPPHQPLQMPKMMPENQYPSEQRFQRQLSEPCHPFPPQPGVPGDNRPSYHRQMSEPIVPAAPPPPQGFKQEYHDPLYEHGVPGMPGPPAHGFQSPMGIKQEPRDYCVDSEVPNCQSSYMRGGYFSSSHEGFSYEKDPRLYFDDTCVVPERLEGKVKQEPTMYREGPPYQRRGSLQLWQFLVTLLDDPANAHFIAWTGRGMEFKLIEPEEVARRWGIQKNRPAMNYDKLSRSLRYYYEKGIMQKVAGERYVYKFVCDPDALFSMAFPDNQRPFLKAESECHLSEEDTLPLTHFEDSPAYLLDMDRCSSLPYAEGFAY
In short: as §1

HSF1 = HSF1 (Homo sapiens, UniProt Q00613 1-529); settings: protein: recombinant; tags: N-terminal GST; chain copies: 3; dsDNA, one strand shown
Chain of HSF1 (Q00613 whole entry): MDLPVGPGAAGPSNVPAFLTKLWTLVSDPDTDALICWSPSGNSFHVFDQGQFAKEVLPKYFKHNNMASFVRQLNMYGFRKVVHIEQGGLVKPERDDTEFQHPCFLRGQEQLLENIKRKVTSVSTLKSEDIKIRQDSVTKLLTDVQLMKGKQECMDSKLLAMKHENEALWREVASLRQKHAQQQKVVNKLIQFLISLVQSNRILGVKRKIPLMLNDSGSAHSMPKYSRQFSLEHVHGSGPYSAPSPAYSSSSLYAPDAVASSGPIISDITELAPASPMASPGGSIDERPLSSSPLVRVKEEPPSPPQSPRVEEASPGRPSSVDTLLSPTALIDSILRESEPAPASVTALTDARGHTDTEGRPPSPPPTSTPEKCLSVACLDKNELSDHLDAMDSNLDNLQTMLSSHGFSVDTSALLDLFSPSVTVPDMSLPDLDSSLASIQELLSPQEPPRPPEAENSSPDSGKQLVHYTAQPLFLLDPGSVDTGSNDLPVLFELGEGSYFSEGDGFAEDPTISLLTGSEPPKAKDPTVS
In short: as §1

SPIC = target: T2, SPIC (Homo sapiens, UniProt Q8N5J4 1-248); settings: protein: recombinant; tags: N-terminal GST; dsDNA, one strand shown
T2 sequence: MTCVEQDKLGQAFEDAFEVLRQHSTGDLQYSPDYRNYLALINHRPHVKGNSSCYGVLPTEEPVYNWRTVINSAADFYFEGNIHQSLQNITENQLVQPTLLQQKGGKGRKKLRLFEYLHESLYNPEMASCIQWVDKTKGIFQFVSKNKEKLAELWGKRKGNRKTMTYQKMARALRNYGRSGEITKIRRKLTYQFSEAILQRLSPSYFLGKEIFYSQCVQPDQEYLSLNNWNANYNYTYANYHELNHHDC
In short: as §1

ELF4 = ELF4 (Homo sapiens, UniProt Q99607 1-663); settings: protein: recombinant; tags: N-terminal GST; dsDNA, one strand shown
Chain of ELF4 (Q99607 whole entry): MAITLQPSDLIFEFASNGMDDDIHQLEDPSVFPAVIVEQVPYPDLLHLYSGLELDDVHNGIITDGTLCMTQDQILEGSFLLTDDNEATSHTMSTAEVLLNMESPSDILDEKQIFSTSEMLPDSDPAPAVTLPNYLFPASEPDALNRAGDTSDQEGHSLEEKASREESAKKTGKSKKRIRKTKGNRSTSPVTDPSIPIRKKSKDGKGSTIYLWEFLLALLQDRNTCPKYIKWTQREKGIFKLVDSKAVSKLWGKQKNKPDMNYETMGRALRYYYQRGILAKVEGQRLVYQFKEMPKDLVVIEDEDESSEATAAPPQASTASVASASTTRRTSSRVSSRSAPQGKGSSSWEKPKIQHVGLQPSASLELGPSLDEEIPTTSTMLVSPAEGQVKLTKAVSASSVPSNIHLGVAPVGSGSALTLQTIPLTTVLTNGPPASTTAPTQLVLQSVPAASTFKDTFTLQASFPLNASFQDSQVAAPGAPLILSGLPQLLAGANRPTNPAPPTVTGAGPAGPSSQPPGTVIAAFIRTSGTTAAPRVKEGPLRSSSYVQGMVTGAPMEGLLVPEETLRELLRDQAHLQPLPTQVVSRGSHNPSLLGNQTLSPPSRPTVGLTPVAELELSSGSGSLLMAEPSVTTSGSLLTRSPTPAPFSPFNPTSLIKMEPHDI
In short: as §1

ELK4 = target: T3, ELK4 (Homo sapiens, UniProt P28324-2 1-405); settings: protein: recombinant; tags: N-terminal GST; dsDNA, one strand shown
T3 sequence: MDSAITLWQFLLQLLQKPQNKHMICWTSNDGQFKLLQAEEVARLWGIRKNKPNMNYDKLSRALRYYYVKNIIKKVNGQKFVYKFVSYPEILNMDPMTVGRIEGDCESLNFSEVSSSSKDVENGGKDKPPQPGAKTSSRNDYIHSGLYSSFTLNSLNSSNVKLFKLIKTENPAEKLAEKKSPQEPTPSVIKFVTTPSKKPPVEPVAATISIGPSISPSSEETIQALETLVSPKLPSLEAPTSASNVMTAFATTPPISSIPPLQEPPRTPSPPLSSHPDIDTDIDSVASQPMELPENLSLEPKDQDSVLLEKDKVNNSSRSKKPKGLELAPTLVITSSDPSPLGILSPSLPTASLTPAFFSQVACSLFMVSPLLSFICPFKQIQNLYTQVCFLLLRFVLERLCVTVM
In short: as §1

ETV2 = target: T4, ETV2 (Homo sapiens, UniProt O00321 1-342); settings: protein: recombinant; tags: N-terminal GST; dsDNA, one strand shown
T4 sequence: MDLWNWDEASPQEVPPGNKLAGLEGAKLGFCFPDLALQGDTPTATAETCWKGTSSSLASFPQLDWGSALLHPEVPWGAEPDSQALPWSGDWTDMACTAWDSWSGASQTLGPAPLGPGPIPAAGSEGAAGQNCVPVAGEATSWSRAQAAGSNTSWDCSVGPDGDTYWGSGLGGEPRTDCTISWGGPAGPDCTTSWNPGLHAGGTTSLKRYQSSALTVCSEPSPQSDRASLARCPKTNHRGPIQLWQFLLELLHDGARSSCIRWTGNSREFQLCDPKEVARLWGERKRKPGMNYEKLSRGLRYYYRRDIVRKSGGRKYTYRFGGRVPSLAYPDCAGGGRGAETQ
In short: as §1

ELF3 = target: T5, ELF3 (Homo sapiens, UniProt P78545 1-371); settings: protein: recombinant; tags: N-terminal GST; dsDNA, one strand shown
T5 sequence: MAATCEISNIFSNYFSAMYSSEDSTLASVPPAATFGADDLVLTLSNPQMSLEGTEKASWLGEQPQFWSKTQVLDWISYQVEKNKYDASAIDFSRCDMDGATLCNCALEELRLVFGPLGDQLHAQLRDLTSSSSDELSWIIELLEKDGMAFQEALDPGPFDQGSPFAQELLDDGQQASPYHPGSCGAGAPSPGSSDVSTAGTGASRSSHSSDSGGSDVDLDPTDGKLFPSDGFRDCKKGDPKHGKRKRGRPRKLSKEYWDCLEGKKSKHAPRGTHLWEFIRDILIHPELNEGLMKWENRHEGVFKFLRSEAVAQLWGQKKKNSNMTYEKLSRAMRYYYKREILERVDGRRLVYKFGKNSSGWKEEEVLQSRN
In short: as §1

CRX = CRX (Homo sapiens, UniProt O43186 1-299); settings: protein: recombinant; tags: N-terminal GST; dsDNA, one strand shown
Chain of CRX (O43186 whole entry): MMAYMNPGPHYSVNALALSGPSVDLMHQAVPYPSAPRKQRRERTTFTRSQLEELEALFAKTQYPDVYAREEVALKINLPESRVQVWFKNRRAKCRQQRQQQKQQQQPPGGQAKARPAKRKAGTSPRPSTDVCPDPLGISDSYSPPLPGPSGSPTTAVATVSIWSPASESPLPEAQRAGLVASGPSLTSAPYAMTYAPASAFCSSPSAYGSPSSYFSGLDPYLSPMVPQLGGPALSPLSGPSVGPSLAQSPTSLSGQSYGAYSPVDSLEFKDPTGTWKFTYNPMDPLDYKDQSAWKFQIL
In short: as §1

ETV1 = ETV1 (Homo sapiens, UniProt P50549 1-477); settings: protein: recombinant; tags: N-terminal GST; dsDNA, one strand shown
Chain of ETV1 (P50549 whole entry): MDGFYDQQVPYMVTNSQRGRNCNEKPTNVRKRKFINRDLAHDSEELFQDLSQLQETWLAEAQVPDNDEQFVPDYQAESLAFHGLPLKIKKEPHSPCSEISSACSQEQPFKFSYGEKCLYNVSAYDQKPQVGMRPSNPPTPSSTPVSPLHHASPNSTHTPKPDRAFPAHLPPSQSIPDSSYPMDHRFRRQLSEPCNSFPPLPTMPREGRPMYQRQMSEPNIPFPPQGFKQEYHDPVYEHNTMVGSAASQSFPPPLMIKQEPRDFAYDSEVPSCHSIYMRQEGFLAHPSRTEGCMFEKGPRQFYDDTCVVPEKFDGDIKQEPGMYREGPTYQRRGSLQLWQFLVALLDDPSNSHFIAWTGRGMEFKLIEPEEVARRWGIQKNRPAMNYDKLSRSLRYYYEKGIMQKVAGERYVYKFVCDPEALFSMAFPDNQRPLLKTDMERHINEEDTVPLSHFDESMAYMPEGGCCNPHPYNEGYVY
In short: as §1

ERF = target: T6, ERF (Homo sapiens, UniProt P50548 1-548); settings: protein: recombinant; tags: N-terminal GST; dsDNA, one strand shown
T6 sequence: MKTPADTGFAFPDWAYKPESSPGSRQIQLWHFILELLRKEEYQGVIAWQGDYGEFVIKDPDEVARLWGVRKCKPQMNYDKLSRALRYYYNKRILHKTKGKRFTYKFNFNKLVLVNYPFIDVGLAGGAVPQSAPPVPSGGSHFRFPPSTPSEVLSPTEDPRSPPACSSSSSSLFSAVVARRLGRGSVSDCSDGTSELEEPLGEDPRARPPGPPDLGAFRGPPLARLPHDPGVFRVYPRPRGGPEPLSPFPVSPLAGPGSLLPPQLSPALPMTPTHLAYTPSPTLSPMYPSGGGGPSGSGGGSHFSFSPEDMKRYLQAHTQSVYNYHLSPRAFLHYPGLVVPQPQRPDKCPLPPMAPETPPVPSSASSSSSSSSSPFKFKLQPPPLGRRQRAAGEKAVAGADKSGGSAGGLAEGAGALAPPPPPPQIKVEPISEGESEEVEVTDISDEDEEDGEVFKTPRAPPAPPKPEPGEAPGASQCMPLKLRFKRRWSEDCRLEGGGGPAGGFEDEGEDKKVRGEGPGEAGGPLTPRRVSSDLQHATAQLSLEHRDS
In short: as §1

ETV3L = target: T7, ETV3L (Homo sapiens, UniProt Q6ZN32 1-361); settings: protein: recombinant; tags: N-terminal GST; dsDNA, one strand shown
T7 sequence: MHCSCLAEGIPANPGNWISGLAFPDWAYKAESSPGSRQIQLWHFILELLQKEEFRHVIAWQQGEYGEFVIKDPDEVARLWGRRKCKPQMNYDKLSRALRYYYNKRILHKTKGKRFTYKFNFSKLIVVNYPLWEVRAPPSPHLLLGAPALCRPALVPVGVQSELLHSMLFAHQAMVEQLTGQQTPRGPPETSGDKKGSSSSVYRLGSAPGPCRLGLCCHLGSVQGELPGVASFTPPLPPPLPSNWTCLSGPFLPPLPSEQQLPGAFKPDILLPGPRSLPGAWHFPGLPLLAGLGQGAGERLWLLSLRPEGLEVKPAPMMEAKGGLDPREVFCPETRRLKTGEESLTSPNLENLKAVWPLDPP
In short: as §1

ETS2 = target: T8, ETS2 (Homo sapiens, UniProt P15036 1-469); settings: protein: recombinant; tags: N-terminal GST; dsDNA, one strand shown
T8 sequence: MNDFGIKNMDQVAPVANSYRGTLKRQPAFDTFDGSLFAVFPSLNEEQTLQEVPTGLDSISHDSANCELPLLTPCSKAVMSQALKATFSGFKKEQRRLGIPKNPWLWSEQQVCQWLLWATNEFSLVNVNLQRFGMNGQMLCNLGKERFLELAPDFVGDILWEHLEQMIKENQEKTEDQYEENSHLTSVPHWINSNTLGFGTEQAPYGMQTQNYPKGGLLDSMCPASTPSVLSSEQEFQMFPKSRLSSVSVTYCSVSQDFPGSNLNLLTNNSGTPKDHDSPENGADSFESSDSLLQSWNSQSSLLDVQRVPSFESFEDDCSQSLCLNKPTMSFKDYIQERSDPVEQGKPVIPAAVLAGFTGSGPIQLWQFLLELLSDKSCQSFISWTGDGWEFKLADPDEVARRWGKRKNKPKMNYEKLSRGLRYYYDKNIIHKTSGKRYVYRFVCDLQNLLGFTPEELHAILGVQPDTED
In short: as §1

SPDEF = target: T9, SPDEF (Homo sapiens, UniProt O95238 1-335); settings: protein: recombinant; tags: N-terminal GST; dsDNA, one strand shown
T9 sequence: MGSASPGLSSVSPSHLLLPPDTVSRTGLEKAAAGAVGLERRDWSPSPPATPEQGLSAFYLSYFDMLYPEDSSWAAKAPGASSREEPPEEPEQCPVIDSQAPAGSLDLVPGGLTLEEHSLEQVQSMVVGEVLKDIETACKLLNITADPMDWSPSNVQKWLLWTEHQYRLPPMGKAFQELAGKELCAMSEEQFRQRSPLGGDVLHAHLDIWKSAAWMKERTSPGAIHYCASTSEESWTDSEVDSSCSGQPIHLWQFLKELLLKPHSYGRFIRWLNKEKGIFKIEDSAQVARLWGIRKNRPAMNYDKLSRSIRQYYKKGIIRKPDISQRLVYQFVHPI
In short: as §1

ETV7 = target: T10, ETV7 (Homo sapiens, UniProt Q9Y603 1-341); settings: protein: recombinant; tags: N-terminal GST; dsDNA, one strand shown
T10 sequence: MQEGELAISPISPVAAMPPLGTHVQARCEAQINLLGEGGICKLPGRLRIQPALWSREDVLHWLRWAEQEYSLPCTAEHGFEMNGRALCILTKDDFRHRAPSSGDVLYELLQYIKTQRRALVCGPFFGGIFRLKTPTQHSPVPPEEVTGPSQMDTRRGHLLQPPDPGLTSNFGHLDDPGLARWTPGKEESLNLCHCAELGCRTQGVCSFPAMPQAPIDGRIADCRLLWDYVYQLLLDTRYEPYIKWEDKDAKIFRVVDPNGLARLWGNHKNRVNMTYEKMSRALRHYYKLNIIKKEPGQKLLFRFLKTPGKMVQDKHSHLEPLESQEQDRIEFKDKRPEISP
In short: as §1

ELF5 = target: T11, ELF5 (Homo sapiens, UniProt Q9UKW6-2 1-255); settings: protein: recombinant; tags: N-terminal GST; dsDNA, one strand shown
T11 sequence: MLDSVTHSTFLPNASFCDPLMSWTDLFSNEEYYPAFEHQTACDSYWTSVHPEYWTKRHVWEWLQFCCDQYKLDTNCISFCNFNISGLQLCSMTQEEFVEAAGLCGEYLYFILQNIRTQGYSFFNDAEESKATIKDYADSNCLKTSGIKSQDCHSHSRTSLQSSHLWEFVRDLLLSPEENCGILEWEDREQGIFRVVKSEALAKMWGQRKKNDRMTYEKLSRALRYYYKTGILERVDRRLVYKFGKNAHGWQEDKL
In short: as §1

ETV3 = target: T12, ETV3 (Homo sapiens, UniProt P41162-2 1-143); settings: protein: recombinant; tags: N-terminal GST; dsDNA, one strand shown
T12 sequence: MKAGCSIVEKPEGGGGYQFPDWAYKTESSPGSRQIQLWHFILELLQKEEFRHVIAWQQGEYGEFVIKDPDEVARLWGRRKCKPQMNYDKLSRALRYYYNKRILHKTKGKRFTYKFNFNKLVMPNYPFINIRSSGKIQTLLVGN
In short: as §1

ETV6 = ETV6 (Homo sapiens, UniProt P41212 1-452); settings: protein: recombinant; tags: N-terminal GST; dsDNA, one strand shown
Chain of ETV6 (P41212 whole entry): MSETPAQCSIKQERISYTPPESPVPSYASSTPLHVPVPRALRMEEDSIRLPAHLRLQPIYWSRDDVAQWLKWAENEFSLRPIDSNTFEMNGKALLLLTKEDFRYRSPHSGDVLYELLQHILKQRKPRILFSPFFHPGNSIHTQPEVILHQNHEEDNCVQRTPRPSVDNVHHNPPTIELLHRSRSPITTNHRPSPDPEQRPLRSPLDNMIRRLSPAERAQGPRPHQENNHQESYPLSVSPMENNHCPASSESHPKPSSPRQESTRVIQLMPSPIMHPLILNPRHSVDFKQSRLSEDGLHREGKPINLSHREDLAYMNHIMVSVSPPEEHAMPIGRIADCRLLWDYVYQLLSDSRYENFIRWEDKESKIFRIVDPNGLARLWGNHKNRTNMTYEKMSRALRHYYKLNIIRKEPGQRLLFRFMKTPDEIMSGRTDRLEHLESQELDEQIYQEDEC
In short: as §1

Sequence	binding signal (FEV)	binding signal (ETV5)	binding signal (HSF1)	binding signal (SPIC)	binding signal (ELF4)	binding signal (ELK4)	binding signal (ETV2)	binding signal (ELF3)	binding signal (CRX)	binding signal (ETV1)	binding signal (ERF)	binding signal (ETV3L)	binding signal (ETS2)	binding signal (SPDEF)	binding signal (ETV7)	binding signal (ELF5)	binding signal (ETV3)	binding signal (ETV6)
GCTATA	1.14 fold enrichment (6-mer frequency, TF over GST control)	1.18 fold enrichment (6-mer frequency, TF over GST control)	1.08 fold enrichment (6-mer frequency, TF over GST control)	1.08 fold enrichment (6-mer frequency, TF over GST control)	1.14 fold enrichment (6-mer frequency, TF over GST control)	1.18 fold enrichment (6-mer frequency, TF over GST control)	1.2 fold enrichment (6-mer frequency, TF over GST control)	1.22 fold enrichment (6-mer frequency, TF over GST control)	1.23 fold enrichment (6-mer frequency, TF over GST control)	1.14 fold enrichment (6-mer frequency, TF over GST control)	1.16 fold enrichment (6-mer frequency, TF over GST control)	1.08 fold enrichment (6-mer frequency, TF over GST control)	1.14 fold enrichment (6-mer frequency, TF over GST control)	1.21 fold enrichment (6-mer frequency, TF over GST control)	1.18 fold enrichment (6-mer frequency, TF over GST control)	1.15 fold enrichment (6-mer frequency, TF over GST control)	1.18 fold enrichment (6-mer frequency, TF over GST control)	1.14 fold enrichment (6-mer frequency, TF over GST control)
TATACA	1.29 fold enrichment (6-mer frequency, TF over GST control)	1.35 fold enrichment (6-mer frequency, TF over GST control)	1.27 fold enrichment (6-mer frequency, TF over GST control)	1.28 fold enrichment (6-mer frequency, TF over GST control)	1.37 fold enrichment (6-mer frequency, TF over GST control)	1.28 fold enrichment (6-mer frequency, TF over GST control)	1.28 fold enrichment (6-mer frequency, TF over GST control)	1.43 fold enrichment (6-mer frequency, TF over GST control)	1.36 fold enrichment (6-mer frequency, TF over GST control)	1.43 fold enrichment (6-mer frequency, TF over GST control)	1.34 fold enrichment (6-mer frequency, TF over GST control)	1.3 fold enrichment (6-mer frequency, TF over GST control)	1.37 fold enrichment (6-mer frequency, TF over GST control)	1.44 fold enrichment (6-mer frequency, TF over GST control)	1.35 fold enrichment (6-mer frequency, TF over GST control)	1.29 fold enrichment (6-mer frequency, TF over GST control)	1.31 fold enrichment (6-mer frequency, TF over GST control)	1.25 fold enrichment (6-mer frequency, TF over GST control)

From publication PMC7862700, “An all-to-all approach to the identification of sequence-specific readers for epigenetic DNA modifications on cytosine”
